# Data published in PubChem BioAssay (NCATS).
# Values joined by “and” are separate entries in the source; they are usually repeats but may differ in a detail not shown here. Equal values may be shown once. Records with an inconclusive call do not appear. Active and inactive are the calls of the source. Calls follow the shape of the dose curve; as a rule, active = well fitted inhibition curve with a large enough effect; inconclusive = small, poorly fitted or top-dose-only effect; inactive = flat fitted curve, though single readings scatter.
# Test: P-glycoprotein substrates identified in KB-8-5-11 adenocarcinoma cell line, qHTS therapeutic library screen (AID 1346987); also: nearly all actives have a fitted effect of over 65% in size
# Details: KB-8-5-11 (P-gp overexpressing) viability, CellTiter-Glo, 72 h; series mostly up to 44.5 µM; activity change, negative = cytotoxicity: at the top concentration
# Method in brief: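 Human cervical adenocarcinoma KB-8-5-11 cells, selected in colchicine to over-express P-gp and assayed without it, were exposed for 72 h to titrated compounds. An ATP-based luminescent viability signal gave AC50.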
# % is scaled to controls: 0 for no effect and ±100 for the full control effect; potency is read from the fitted curve at half-maximal effect.
SMILES,"activity change, negative = cytotoxicity",Potency,outcome
c1ccc2nc(N3CCNCC3)ccc2c1,10.6% (inactive),,
Oc1ccc([C@H]2CNCc3c2ccc(O)c3O)cc1O,-5.22% (inactive),,
C[C@]12CC[C@H]3[C@@H](CCC4=CC(=O)CC[C@@H]43)[C@@H]1CC[C@@H]2O,,2.91 µM (active) and 5.8 µM (active),
CCCCCCCCCCCC[N+](C)(C)CCOc1ccccc1,-15.2% (inactive),,
C[C@H]1CNCCc2ccc(Cl)cc21,-0.461% (inactive),,
COc1cc(CC(C)N)cc2c1OCO2 (stereo unspecified),-12.8% [at 93.4 µM] (inactive),,
COc1ccc2c3c1O[C@H]1[C@@H](O)C=C[C@H]4[C@@H](C2)N(C)CC[C@@]341,1.56% [at 93.4 µM] (inactive),,
CCOC(=O)c1ncn2c1CN(C)C(=O)c1c(I)cccc1-2,,,inactive
COc1ccc(OC)c(CC(C)N)c1 (stereo unspecified),-17% [at 93.4 µM] (inactive),,
CN(C)CCc1c[nH]c2ccc(O)cc12,-14.6% [at 93.4 µM] (inactive),,
O=C(O)Cc1ccccc1,2.86% (inactive),,
CN(C)CCc1c[nH]c2cccc(O)c12,-18.1% [at 93.4 µM] (inactive),,
CCC(=O)OC1(c2ccccc2)CCN(C)CC1,-2.52% [at 93.4 µM] (inactive),,
C[C@@H]1CN(C2CCC(C#N)(c3ccc(F)cc3)CC2)CC[C@]1(C(=O)O)c1ccccc1 (stereo partly specified),-15.6% [at 17.3 µM] (inactive),,
O=C(O)CCCCCCNC1c2ccccc2CCc2ccccc21,,,inactive
CNC(C)Cc1ccc2c(c1)OCO2 (stereo unspecified),5.23% [at 93.4 µM] (inactive),,
Cc1nnc2n1-c1sc(CCc3ccc(CC(C)C)cc3)cc1C(c1ccccc1Cl)=NC2C (stereo unspecified),,14.6 µM (active),
CN(C)CCc1c[nH]c2ccccc12,4.37% [at 163 µM] (inactive),,
Cc1nnc2n1-c1sc(CCC(=O)N3CCOCC3)cc1C(c1ccccc1Cl)=NC2,,inactive,
COc1ccc2c(C(=O)c3ccc(Cl)cc3)c(C)n(CC(=O)O)c2c1,,,inactive
O=C(N[C@H]1N=C(c2ccccc2F)c2cccc3c2N(CC3)C1=O)c1cc2ccccc2[nH]1,-2.69% (inactive),,
NC1(c2ccccc2)CCCCC1,-2.8% [at 93.4 µM] (inactive),,
CC[C@H]1C[C@@H]2C[C@H]3c4[nH]c5ccc(OC)cc5c4CCN(C2)[C@@H]13,-16.2% [at 93.4 µM] (inactive),,
Cc1cccc(Cc2cnc[nH]2)c1C,-0.7% (inactive),,
CCC(OC(C)=O)C(CC(C)NC)(c1ccccc1)c1ccccc1 (stereo unspecified),,20 µM (active),
COc1cc(C[C@@H](C)N)c(OC)cc1Br,-28.5% [at 93.4 µM] (inactive),,
